Source: PubChem BioAssay (NCATS)
Records with an inconclusive call do not appear. The source made the active and inactive calls. Unless noted, the call rests on the fitted dose curve; in most records, active means well fitted curve in either direction with a large enough effect (not every such curve was filed as active); inconclusive means small, poorly fitted or top-dose-only effect, or another doubt; inactive means flat fitted curve, though single readings scatter.

System: not listed separately
Test: Stat Signaling Pathway (AID 446);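 further: ME-180 cervical cancer cells given 40 pM IL-6 alongside compound; SIE-controlled beta-lactamase reporter measured as 460/530 nm FRET emission ratio; on the % scale 0 is the no-effect control and ±100 the full control effect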
Settings: ME-180 SIE beta-lactamase reporter, IL-6 stimulated, 5 h; at 17.2 µM (top of the series) unless noted
Summary of the method: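 ME-180 cells carrying a SIE-driven beta-lactamase reporter are stimulated with 40 pM IL-6 for 5 h at 37C in the presence of compound. The 460/530 nm FRET substrate ratio is read after 2.5 h at RT. Data are normalised to 300 pM IL-6 and to 125 nM JAK inhibitor controls.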

activity, negative = inhibition, active:
COc1cccc(N2CCN(c3ncnc4c3[nH]c3ccc(F)cc34)CC2C)c1 (stereo unspecified) -104%

activity, negative = inhibition, inactive:
Cc1cc(=O)[nH]c(COc2ccccc2)n1 -2.52%
CC1(C)CC(N(Cc2ccco2)C(=O)Cc2ccccc2)CCO1 (stereo unspecified) 9.62%
COc1ccc(OC)c(N=C(C)C2=C(O)COC2=O)c1 -3.94%
CCOC(=O)c1cc2c(=O)n3cccc(C)c3nc2n(Cc2cccnc2)c1=N 12%
Cc1ccc(N2C(=O)C3ON(c4ccccc4)C(c4ccncc4)C3C2=O)cc1 (stereo unspecified) -10.5%
CCSc1nc(N)c2c3c(sc2n1)CCC3 -3.03%
Cc1ccc(N2C(=O)C3ON(c4ccccc4)C(c4ccncc4)C3C2=O)c(C)c1 (stereo unspecified) 0.652%
COc1ccc(/C(O)=C2/C(=O)C(=O)N(c3ncccn3)C2c2ccc(OC)c(OC)c2)cc1 (stereo unspecified) -6.81%
CCOC(=O)CC(C#N)c1cn(C)c2ccccc12 (stereo unspecified) 3.49%
COC(=O)CC1SC(=O)NC1=O (stereo unspecified) 7.23%
Cn1c(=O)c2c(nc(NCc3ccc4c(c3)OCO4)n2Cc2ccc(F)cc2)n(C)c1=O -22%
COc1cc(OC)cc(C(=O)N2CCC(N3CCN(c4ccccc4)CC3)CC2)c1 4.25%
C=CCn1c(-c2ccccc2)n[nH]c1=S 3.46%
Cc1nnc(N2CCOCC2)c2ccccc12 5.08%
CCOC(=O)c1c(C)n(C)c2ccc(OC)c(NC(=O)CN3CCSCC3)c12 -8.37%
Cc1nnc2n(-c3ccccc3)c(=O)c3c4c(sc3n12)COC(C(C)C)C4 (stereo unspecified) 4.52%
CN1CCc2c(c3c(n2C)CCN(C)[C@@H]3c2cccnc2)[C@H]1c1cccnc1 9.53%
C/C(=N\O)c1c(C)c2ccccc2n1C 4.84%
N/C(=N\c1nc2ccccc2o1)NC(=O)c1ccccc1NC(=O)c1ccccc1 -27.8%
COc1ccc(C=NCCC2(O)CC(C)N(C)CC2C)cc1 (stereo unspecified) 11.9%
CO[C@H]1C[C@@H]2CC[C@@H](C)[C@@](O)(O2)C(=O)C(=O)N2CCCC[C@H]2C(=O)O[C@H]([C@H](C)C[C@@H]2CC[C@@H](O)[C@H](OC)C2)CC(=O)[C@H](C)C=C(C)[C@@H](O)[C@@H](OC)C(=O)[C@H](C)C[C@H](C)C=CC=CC=C1C -28.8%
COc1ccc(C2C=C(c3ccc(Cl)cc3)Nc3nc(NC(C)=O)nn32)cc1 (stereo unspecified) -9.52%
O=C1C(=O)N(Cc2cccnc2)C(c2ccccn2)/C1=C(/O)c1ccc(F)cc1 (stereo unspecified) 0.323%
CCN(CC)c1nc(C)c2c(c1C#N)CC(C)(C)OC2 7.18%
COc1cc(N2CCCC2)c(OC)cc1/C=c1/sc2nc3ccccc3n2c1=O -0.381%
COc1ccc(/C=N/n2cncn2)cc1COc1ccc(NC(C)=O)cc1 -3.18%
C=CCc1cccc(/C=N/n2cnnc2)c1O 7.8%
Cc1cc(/C=N/n2cnnc2)c(C)n1-c1ccc2c(c1)OCO2 -0.639%
Cc1c(OCc2ccccc2)c(=O)ccn1Cc1ccccc1 1.99%
COc1ccc(N2CC(=O)N(c3ccc(OC)c(OC)c3)CC2=O)cc1OC 1.83%
COC(=O)c1ccc(C2/C(=C(\O)c3cccc(OC)c3)C(=O)C(=O)N2CCCN2CCOCC2)cc1 (stereo unspecified) 15.2%
CC/C(=N\O)c1ccc(OC)c(OC)c1 3.07%
Cc1nnc(C)n1/N=C/c1cccn1C -1.54%
Cc1cc(C)n(CC2CC(=O)N(c3cc(Cl)cc(Cl)c3)C2=O)n1 (stereo unspecified) 2.96%
COC(=O)c1n[nH]c2ccccc12 -6.08%
Cn1c(=NCC(O)COc2ccccc2)sc2ccccc21 (stereo unspecified) 8.49%
CCC1(C)Cc2c(sc3[nH]c(=O)[nH]c(=O)c23)CS1 (stereo unspecified) -2.55%
COC(=O)C(NC(=O)c1ccccc1)(Nc1nc(C)cs1)C(F)(F)F (stereo unspecified) -6.57%
Cc1ccc2cc(CNC(C)(C)C)c(=O)[nH]c2c1 -2.54%

Biological target: Glucocorticoid receptor (Homo sapiens) (UniProt P04150)
Test: GR-GFP Redistribution (AID 450;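 active means compounds whose dose series gives a full or clear partial fitted curve of increased nuclear translocation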; further: potency means the concentration at half of the fitted maximal effect)
Settings: U2OS GR-GFP nuclear translocation, laser cytometry, 2 h; series mostly up to 20.6 µM

Sequence of Glucocorticoid receptor (Homo sapiens) (P04150 whole entry, looked up): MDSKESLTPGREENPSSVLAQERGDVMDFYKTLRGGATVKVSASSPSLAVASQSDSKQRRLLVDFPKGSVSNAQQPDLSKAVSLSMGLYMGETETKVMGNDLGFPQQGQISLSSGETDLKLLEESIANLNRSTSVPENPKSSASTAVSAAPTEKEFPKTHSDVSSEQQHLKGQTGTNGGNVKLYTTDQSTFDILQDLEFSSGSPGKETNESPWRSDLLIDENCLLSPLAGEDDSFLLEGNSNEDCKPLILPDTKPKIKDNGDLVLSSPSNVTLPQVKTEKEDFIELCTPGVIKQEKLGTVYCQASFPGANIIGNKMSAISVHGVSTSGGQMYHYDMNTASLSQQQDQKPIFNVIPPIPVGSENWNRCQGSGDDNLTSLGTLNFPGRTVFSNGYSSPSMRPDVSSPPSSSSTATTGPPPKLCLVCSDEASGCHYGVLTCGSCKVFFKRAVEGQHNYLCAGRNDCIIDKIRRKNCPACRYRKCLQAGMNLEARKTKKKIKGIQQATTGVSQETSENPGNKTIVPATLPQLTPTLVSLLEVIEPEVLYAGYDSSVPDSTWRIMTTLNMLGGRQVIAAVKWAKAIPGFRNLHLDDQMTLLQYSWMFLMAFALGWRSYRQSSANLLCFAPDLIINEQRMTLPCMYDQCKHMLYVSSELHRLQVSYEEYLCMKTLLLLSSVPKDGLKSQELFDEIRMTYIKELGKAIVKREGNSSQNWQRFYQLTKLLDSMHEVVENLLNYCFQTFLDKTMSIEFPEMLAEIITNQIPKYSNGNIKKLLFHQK

Potency, inactive:
Cc1cc(=O)[nH]c(COc2ccccc2)n1 > 20.6 µM
CCOC(=O)c1cc2c(=O)n3cccc(C)c3nc2n(Cc2cccnc2)c1=N > 20.6 µM
Cc1ccc(N2C(=O)C3ON(c4ccccc4)C(c4ccncc4)C3C2=O)c(C)c1 (stereo unspecified) > 20.6 µM
COc1ccc(/C(O)=C2/C(=O)C(=O)N(c3ncccn3)C2c2ccc(OC)c(OC)c2)cc1 (stereo unspecified) > 20.6 µM
CCOC(=O)CC(C#N)c1cn(C)c2ccccc12 (stereo unspecified) > 20.6 µM
Cn1c(=O)c2c(nc(NCc3ccc4c(c3)OCO4)n2Cc2ccc(F)cc2)n(C)c1=O > 20.6 µM
Cc1nnc(N2CCOCC2)c2ccccc12 > 20.6 µM
Cc1nnc2n(-c3ccccc3)c(=O)c3c4c(sc3n12)COC(C(C)C)C4 (stereo unspecified) > 20.6 µM
C/C(=N\O)c1c(C)c2ccccc2n1C > 20.6 µM
N/C(=N\c1nc2ccccc2o1)NC(=O)c1ccccc1NC(=O)c1ccccc1 > 20.6 µM
COc1ccc(C=NCCC2(O)CC(C)N(C)CC2C)cc1 (stereo unspecified) > 20.6 µM
COc1ccc(C2C=C(c3ccc(Cl)cc3)Nc3nc(NC(C)=O)nn32)cc1 (stereo unspecified) > 20.6 µM
O=C1C(=O)N(Cc2cccnc2)C(c2ccccn2)/C1=C(/O)c1ccc(F)cc1 (stereo unspecified) > 20.6 µM
CCN(CC)c1nc(C)c2c(c1C#N)CC(C)(C)OC2 > 20.6 µM
COc1ccc(/C=N/n2cncn2)cc1COc1ccc(NC(C)=O)cc1 > 20.6 µM
C=CCc1cccc(/C=N/n2cnnc2)c1O > 20.6 µM
Cc1cc(/C=N/n2cnnc2)c(C)n1-c1ccc2c(c1)OCO2 > 20.6 µM
COc1ccc(N2CC(=O)N(c3ccc(OC)c(OC)c3)CC2=O)cc1OC > 20.6 µM
COC(=O)c1ccc(C2/C(=C(\O)c3cccc(OC)c3)C(=O)C(=O)N2CCCN2CCOCC2)cc1 (stereo unspecified) > 20.6 µM
Cc1nnc(C)n1/N=C/c1cccn1C > 20.6 µM
Cc1cc(C)n(CC2CC(=O)N(c3cc(Cl)cc(Cl)c3)C2=O)n1 (stereo unspecified) > 20.6 µM
COC(=O)c1n[nH]c2ccccc12 > 20.6 µM
Cn1c(=NCC(O)COc2ccccc2)sc2ccccc21 (stereo unspecified) > 20.6 µM
CCC1(C)Cc2c(sc3[nH]c(=O)[nH]c(=O)c23)CS1 (stereo unspecified) > 20.6 µM
COC(=O)C(NC(=O)c1ccccc1)(Nc1nc(C)cs1)C(F)(F)F (stereo unspecified) > 20.6 µM
Cc1ccc2cc(CNC(C)(C)C)c(=O)[nH]c2c1 > 20.6 µM
